Experimental data reported in PubChem BioAssay AID463212 (Sanford-Burnham Center for Chemical Genomics, 2010).
In all, about 330,000 compounds went through this assay and about 4,400 (1.3%) were called active. The full list was thinned out, with actives kept by preference. Values without a mark were called inactive.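 Rule for the calls: active = growth inhibition of the mutant yeast at or above 50%; inactive = the rest.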

Assay: growth inhibition of tim23-1 ts yeast – luminescence, uHTS, primary screen (AID 463212);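 note: temperature-sensitive mutant grown at 25 °C; plate controls were DMSO-treated mutant yeast for no effect and medium wells lacking yeast for full effect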
Details: S. cerevisiae tim23-1 growth, BacTiter-Glo luminescence, 24 h; at 20 µM; stronger effect = higher value

| Compound | inhibition |
| --- | --- |
| Cc1cc2c(cc1C)N(C(=O)CN1C(=O)c3ccccc3C1=O)C(C)(C)c1ssc(=S)c1-2 | 30.3% |
| CC(CC(=O)N1CCN(S(=O)(=O)c2ccccc2)CC1)n1cncn1 (stereo not given) | 7.53% |
| Cc1cccc(-c2nc3ccccc3c(=O)n2NC(=O)Cc2ccc(Cl)cc2)c1 | 23.4% |
| COc1ccc(OC)c(S(=O)(=O)n2c([N+](=O)[O-])cnc2C)c1 | 12.9% |
| COC1=C(N2CCOCC2)C(=O)c2ccccc2C1=O | 2.06% |
| O=C(NC1CCCC1)C(c1ccc(Cl)cc1)N(C(=O)c1csnn1)C1CC1 (stereo not given) | 11.6% |
| Cc1ccc(-n2cnc3ncnc(-c4ccccc4)c32)cc1 | 15.5% |
| O=C(CNC(=O)c1ccc(-c2ccccc2)cc1)OCc1ccc(Cl)cc1 | -7.6% |
| COc1ccc(-c2cc(C3CCN(c4ncccc4[N+](=O)[O-])CC3)[nH]n2)cc1 | 57.6% (active) |
| Cc1[nH][nH]c(=O)c1C(c1ccc(-c2ccc(Cl)cc2)o1)c1c(C)[nH][nH]c1=O | 84.6% (active) |
| Cc1ccc(/C(N)=N/OC(=O)COc2ccc(Cl)c(C)c2)cc1 | 24.2% |
| CCc1ccc(Oc2nc([N+](=O)[O-])nn2C)cc1 | 27.6% |
| CC(=O)O[C@H]1c2ccccc2-c2ccccc2[C@@H]1OC(C)=O | 21.8% |
| Cc1ccnc(NC(=O)CCC(=O)N(CC(=O)NCCc2ccccc2)Cc2cccs2)c1 | 6.97% |
| COc1cc(/C=C2/C(=O)ON=C2C)ccc1OCc1cccc(F)c1 | 52.2% (active) |
| CCNC(=O)c1cnn(-c2ccccc2)c1-c1ccccc1 | 0.114% |
| O=C1C=C(c2cccc(Cl)c2)C[C@@H](c2ccc(F)cc2)C1 | 35.1% |
| CCOc1ccc(N/C(N)=N/c2nc(C)c(C)c(=O)[nH]2)cc1 | 12.2% |
| COc1ccc(C(=O)C(C)OC(=O)c2cccc(S(=O)(=O)Nc3c(C)n(C)n(-c4ccccc4)c3=O)c2)cc1 (stereo not given) | 15.2% |
| CCOC(=O)Cc1cc(=O)[nH]c(/N=C(\N)Nc2ccc(OC)cc2)n1 | -4.74% |
| CCn1c(CSc2nncn2-c2ccc(OC)cc2)nc2cc(S(=O)(=O)N(C)C)ccc21 | 8.84% |
| CC[N+](C)(CC)CCC[n+]1c(-c2ccccc2)c2cc(N)ccc2c2ccc(N)cc21 | -96.2% |
| COc1cc(Br)cc(/C=N/c2ncn[nH]2)c1O | 72.2% (active) |
| Fc1ccc(-c2ccc(NCCN3CCOCC3)nn2)cc1 | -3.29% |

| Compound | inhibition |
| --- | --- |
| FC(F)(F)c1cccc(Nc2ncnc3ccccc23)c1 | 94% (active) |
| COc1ccccc1NS(=O)(=O)c1ccc(C)c(C(=O)NNC(=O)c2csc(N3CCOCC3)n2)c1 | -7.58% |
| NS(=O)(=O)c1ccc(NC(=S)N2CCCC2)cc1 | -14.9% |
| COCCNC(=O)CN1C(=O)CSc2ncccc21 | 11.6% |
| CCCCCCc1ccc(O)cc1O | 62.8% (active) |
| CN(C)c1ccc(N/C=C/C(=O)C(F)(F)F)cc1 | 6.08% |
| N/C(=N\OC(=O)CCCC(=O)O)c1ncc(C(F)(F)F)cc1Cl | 9.72% |
| CCn1cc(C(=O)NC2CCCCCC2)c(=O)c2cc(S(=O)(=O)N3CCCCC3)ccc21 | 12.1% |
| O=C(NC1(C(F)(F)F)NC(=O)N(C2CCCCC2)C1=O)c1ccco1 (stereo not given) | 14.4% |
| Nc1nnnn1CC(=O)N/N=C/c1ccc(-c2cccc(Cl)c2)o1 | 1.59% |
| CC(=O)Nc1ccc(Oc2ccc3c(c2)C(=O)NC3=O)cc1 | -0.541% |
| COc1ccc(C(=O)Nc2cccc(NC(=O)c3ccc(OC)cc3OC)n2)c(OC)c1 | -26.2% |
| N/C(=N\OC(=O)CCc1ccccc1)c1cccnc1 | 18.1% |
| O=C(Nc1ccccc1)c1nnsc1S(=O)(=O)c1ccc(Cl)cc1 | 59.8% (active) |
| COc1ccc([N+](=O)[O-])cc1C1NN=C(c2cccc3ccccc23)S1 (stereo not given) | 0.511% |
| COCCNC(=O)COc1ccc(N(C)S(=O)(=O)c2ccc3ccccc3c2)cc1 | 19.5% |
| Cc1ccc2nc(-c3ccc(NC(=O)c4cccnc4)cc3)oc2c1 | 52% (active) |
| COc1ccc(CNS(=O)(=O)c2cc3c4c(c2)CCN4C(=O)CC3)cc1 | 9.82% |
| Cc1cc(Nc2ccccc2)n(C(=O)c2ccc(N)cc2)n1 | 57.6% (active) |
| Cc1c(S(=O)(=O)NC(C)c2ccccc2)c(=O)n(C)c(=O)n1C (stereo not given) | 0.038% |
| Cn1cccc1C(=O)OCC(=O)c1ccc(Br)s1 | 15.9% |
| CCN(CC)C(=O)N1CCN(C(=O)c2ccc(C)cn2)CC1 | 8.95% |
| CCc1ccc(NC(=O)Cn2nc(C)c([N+](=O)[O-])c2C)cc1 | 25.5% |
| Oc1ccc(-c2nnc(Nc3ccccc3)c3ccccc23)cc1 | -5.13% |

| Compound | inhibition |
| --- | --- |
| CCC(C)OC(=O)C(C)Oc1ccc(-c2ccccc2)cc1 (stereo not given) | 3.46% |
| CCN(CC)C(=O)c1nc[nH]c1C(=O)N(C)Cc1ccccc1 | 8.93% |
| CC(C)(C)c1ccc(C(=O)N2CCC(C(=O)N3CCCCC3)CC2)cc1 | 13.5% |
| N#C/C(=C\c1ccccc1C(F)(F)F)C(=O)Nc1ccccc1F | 71.2% (active) |
| Cc1ccc(S(=O)(=O)NC(C)C(=O)NCc2ccc(Cl)cc2)cc1 (stereo not given) | -2.23% |
| Cc1ccc2nc(/C(C#N)=C\c3ccc(OC(=O)c4cccs4)cc3)[nH]c2c1 | -4.69% |
| COc1ccc(C(=O)COC(=O)CN2C(=O)C3CC=CCC3C2=O)c(OC)c1 (stereo not given) | 12.1% |
| CC1CCCN(CCCNC(=O)CN2C(=O)COc3ccc(S(=O)(=O)N4CCOCC4)cc32)C1 (stereo not given) | -34.2% |
| Oc1ccc(Br)cc1/C=N/Nc1ccccn1 | 68% (active) |
| CCc1ccc(C(=O)NC(=S)Nc2ccccc2N2CCOCC2)cc1 | 53.9% (active) |
| CCC(C)n1c(-c2cc(OC)c(OC)c(OC)c2)nc2nc3ccccc3nc21 (stereo not given) | 19.1% |
| COc1ccc(C(=O)CC(=O)c2ccc(C)cc2)c(O)c1 | 29.8% |
| COC(=O)c1ccc(-c2c(-c3ccccc3)ncc3cc(OC)c(OC)cc23)cc1 | 18.9% |
| O=C(Nc1ccc(Br)cc1)c1cc(S(=O)(=O)Nc2ccccn2)ccc1Cl | -0.209% |
| Cc1cc(C)cc(OCC(=O)Nc2cc(NC(=O)COc3cc(C)cc(C)c3)cc(C(=O)O)c2)c1 | 1.96% |
| CC(=O)Nc1ccc(S(=O)(=O)N2CCN(C(=O)c3ccccc3F)CC2)cc1 | 3.67% |
| COc1ccc(-c2n[nH]c(C)c2-c2ccccc2OC)c(O)c1 | 38.9% |
| O=c1oc(-c2ccccc2NS(=O)(=O)c2ccc(Cl)cc2)nc2ccccc12 | 59.8% (active) |
| Nc1cc(N)nc(SCC(=O)Nc2cccc(S(=O)(=O)N3CCCCC3)c2)n1 | -8.43% |
| NS(=O)(=O)c1ccc(CCNC(=O)CNC(=O)Cc2ccccc2)cc1 | 7.58% |
| CC(C(=O)Nc1ccccc1-c1ccccc1)N1CCOCC1 (stereo not given) | 7.67% |
| COc1ccc(N(CC(=O)Nc2cccc3ccccc23)S(C)(=O)=O)c(OC)c1 | 6.45% |
| COc1ccc(N2CCN(C(=O)/C(C#N)=C/c3ccccc3)CC2)cc1 | 40.6% |
| CC(C)[C@H](NC(=O)OCc1ccccc1)C(=O)OCc1ccccc1 | 16% |

| Compound | inhibition |
| --- | --- |
| COc1ccc2[nH]c(C(=O)N/N=C/c3cc(OC)c(OC)c(OC)c3)cc2c1 | 20.6% |
| Cc1ccc(NC(=O)CSc2cccc3cccnc23)c(C)c1 | 19.5% |
| O=C(Nc1ccc(N2CCOCC2)nc1)c1c(F)cccc1F | -3.3% |
| O=c1nc2s/c(=C\c3ccco3)c(=O)n2nc1Cc1ccccc1 | 65.5% (active) |
| Cc1cc(C(=O)COc2ccccc2[N+](=O)[O-])c(C)n1-c1cccc(S(=O)(=O)N2CCOCC2)c1 | 7.4% |
| O=C(OCC(=O)N1CCCCCC1)c1cnc(Cl)c(Cl)c1 | 2.9% |
| Cc1cc(C)nc(S/C=C/C(=O)c2ccccc2)n1 | 83.3% (active) |
| COc1cccc(C2Nc3cccc4cccc(c34)N2)c1 | 57.5% (active) |
| CCOC(=O)N1CCN(CC(=O)n2c(C)c(C)c3ccccc32)CC1 | 30.5% |
| O=C(COC(=O)/C=C/c1cn(-c2ccccc2)nc1-c1cccnc1)Nc1ccc(Cl)cc1Cl | 20.1% |
| CC(=O)NC(Cc1ccccc1)C(=O)NC1CCN(c2ncccc2[N+](=O)[O-])CC1 (stereo not given) | 10.9% |
| COc1ccc(-n2c(SCC(=O)Nc3ccc4c(c3)OCO4)nnc2C(C)N2CCCCC2)cc1 (stereo not given) | 0.001% |
| COCCNC(=O)/C(C#N)=C/c1cccc(OCc2ccccc2)c1 | 68.2% (active) |
| COc1ccc(CCNC(=O)c2cnc(Cl)c(Cl)c2)cc1 | 1.06% |
| COc1ccc(CNC(=O)CCn2cccc2)cc1 | 6.47% |
| CC(C)(C)C(=O)/C(C#N)=C/c1ccc(O)cc1 | 24% |
| Cc1nn(Cc2ccc(F)cc2)c(C)c1NC(=O)c1cccnc1Cl | 9.85% |
| O=C(CC(O)(C(F)(F)F)C(F)(F)F)Nc1ccc(Cl)c(Cl)c1 | 90.6% (active) |
| O=C(Nc1nonc1-c1ccc(Cl)cc1)c1ccco1 | 29.1% |
| CCOc1ccccc1Oc1cn[nH]c1-c1ccc(OC)cc1O | -69.3% |
| CCOc1ccc(C(C)NC(=O)CN2C(=O)NC3(CCCCC3)C2=O)cc1OCC (stereo not given) | 7.68% |
| CSCCC(NC(=O)COc1ccccc1)C(=O)N(C)CC(=O)Nc1ccc(C)cc1 (stereo not given) | 8.43% |
| CCC1=NN(C(=O)Cc2ccc([N+](=O)[O-])cc2)C(O)(c2ccc(Br)cc2)C1 (stereo not given) | 50% (active) |
